Laboratory results reported in PubChem BioAssay.
Active and inactive are the calls of the source.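 How the source made its calls, unless noted: active means NADPH fluorescence slope more negative than the mean of all samples by about 3 SD, 99.7% confidence; inactive means the rest.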

Columns and labels:
[1] = inhibitors of TNFa-induced NFkB p65 translocation, primary screen, imaging, HUVEC, MLSMR starter and 10KST1 sets (AID 438;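 active means inhibition above 20% together with a positive visual image hit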;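 further: compound added about 3h40 before a 20 min TNFalpha stimulation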;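 on inhibition: signal is the nuclear over cytoplasmic p65 intensity ratio per well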); conditions: HUVEC TNFa-induced p65 nuclear translocation; cell count: measured here: nuclei count (cytotoxicity indicator), at 2.08 µM unless noted; inhibition: at 2 µM, stronger effect = higher value unless noted
[2] = inhibitors of mutant huntingtin aggregation, primary screen, imaging, exon1htt(103Q)mCFP cells, high-content imaging (AID 483;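 active means visual image review flags a hit and inhibition of aggregation exceeds 20%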;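 further: compound exposure lasted 3 days before fixation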;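 on nuclei count: percent of the per-plate median nuclei count of sample wells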); conditions: exon1htt(103Q)mCFP cell line, aggregate imaging, at 2 µM; inhibition of aggregation: stronger effect = higher value; nuclei count: measured here: cell count, toxicity
[3] = inhibitors of E-selectin induction by TNFa, primary screen, imaging, HUVEC, immunofluorescence, MLSMR starter and 10KST1 sets (AID 487;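 active means visually confirmed hit in the image check and inhibition above 20%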;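 on inhibition: signal is fraction of cell area covered by stained E-selectin grains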;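 on nuclei count: 100% = median nuclei count of all wells on the same plate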); conditions: HUVEC TNFalpha-induced E-selectin immunofluorescence imaging, at 2 µM; inhibition: stronger effect = higher value; nuclei count: measured here: cell number, toxicity
[4] = biological target: Voltage-gated potassium channel subunit beta-2 (Rattus norvegicus) (UniProt P62483); assay: KvBeta enzyme negative modulators, primary screen, biochemical, NADPH fluorescence (AID 622;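 active means fluorescence slope higher than the sample average by over 3 SD, cut at about -0.22 in these data, passing the limit was not always enough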;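 further: slope of raw intensity against log time taken from 70 to 1610 s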); conditions: recombinant KvBeta, 4-cyanobenzaldehyde reduction, at 10 µM, stronger effect = higher value
[5] = biological target: Voltage-gated potassium channel subunit beta-2 (Rattus norvegicus) (UniProt P62483); assay: KvBeta positive modulators, primary screen, biochemical, NADPH fluorescence (AID 623); conditions: Recombinant KvBeta, NADPH fluorescence decrease slope, 10 min; at 10 µM; stronger effect = lower value;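 further: fluorescence intensity change per second fitted from 20 to 320 s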
[6] = biological target: Alpha-2C adrenergic receptor (Homo sapiens) (UniProt P18825); assay: modulators of alpha2C/GIRK thallium flux, primary screen, cell-based, HEK293 alpha2C/GIRK1/2 (AID 624;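 active means fluorescence slope after compound addition differing from the mean of all screened samples at 99.7% confidence, in either direction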;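 further: slope of fluorescence ratio to pre-addition baseline per second over 15 to 24 s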); conditions: thallium flux BTC fluorescence, at 10 µM, actives lie on both sides
[7] = inhibitors of Sendai virus-induced IRF3 signaling, primary screen, TLR/RLR signaling modifier project, cell-based, Sendai virus stimulus, luciferase, 10K MLSCN set (AID 602276;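 active means inhibition at or above 50% at 10 µM; inactive means inhibition below 50%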;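 further: firefly luciferase from ISG56 promoter only with Renilla not read in this screen; 0% = Sendai virus plus DMSO and 100% = medium plus DMSO without virus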); conditions: HEK293 RL24 IRF3 luciferase reporter, at 10 µM, stronger effect = higher value
[8] = inhibitors of poly I:C-induced TLR3 signaling, primary screen, cell-based, poly I:C stimulus, luciferase, 10K MLSCN set (AID 602277;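 active means inhibition of the reporter signal at or above 50%; inactive means inhibition below 50%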); conditions: HEK293-TLR3 RL24 IRF3 luciferase reporter, at 10 µM, stronger effect = higher value

Alpha-2C adrenergic receptor (Homo sapiens), sequence (P18825 whole entry, looked up): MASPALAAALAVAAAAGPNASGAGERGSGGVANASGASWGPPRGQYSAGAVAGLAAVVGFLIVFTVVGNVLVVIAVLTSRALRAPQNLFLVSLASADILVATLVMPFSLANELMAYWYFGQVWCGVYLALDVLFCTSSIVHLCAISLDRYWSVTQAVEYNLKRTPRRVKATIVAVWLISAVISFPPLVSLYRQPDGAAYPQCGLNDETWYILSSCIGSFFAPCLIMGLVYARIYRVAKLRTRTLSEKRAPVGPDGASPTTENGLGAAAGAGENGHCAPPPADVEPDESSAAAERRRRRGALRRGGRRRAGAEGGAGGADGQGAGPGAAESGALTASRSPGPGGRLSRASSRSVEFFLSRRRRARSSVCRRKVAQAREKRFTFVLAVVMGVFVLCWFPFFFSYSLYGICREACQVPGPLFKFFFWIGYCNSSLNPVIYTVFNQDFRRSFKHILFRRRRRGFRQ
Voltage-gated potassium channel subunit beta-2 (Rattus norvegicus), sequence (P62483 whole entry, looked up): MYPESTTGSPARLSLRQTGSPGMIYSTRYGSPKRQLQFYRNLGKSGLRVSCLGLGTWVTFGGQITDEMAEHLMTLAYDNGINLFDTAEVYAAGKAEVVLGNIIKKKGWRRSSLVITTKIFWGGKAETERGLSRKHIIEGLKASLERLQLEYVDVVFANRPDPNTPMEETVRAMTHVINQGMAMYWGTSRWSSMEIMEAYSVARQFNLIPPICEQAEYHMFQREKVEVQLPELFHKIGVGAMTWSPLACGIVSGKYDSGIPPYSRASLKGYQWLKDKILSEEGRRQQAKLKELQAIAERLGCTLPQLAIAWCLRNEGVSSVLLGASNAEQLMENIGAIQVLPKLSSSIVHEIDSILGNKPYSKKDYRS

| Compound | cell count [1] | inhibition [1] | inhibition of aggregation [2] | nuclei count [2] [%] | inhibition [3] | nuclei count [3] [%] | fluorescence slope [4] | NADPH fluorescence slope [5] | slope [6] | inhibition [7] | inhibition [8] |
| --- | --- | --- | --- | --- | --- | --- | --- | --- | --- | --- | --- |
| CC(C)(C)P(=O)(c1ccncc1)N1CCCC1 (stereo not given) | 520 | -2.4% (inactive) | -2.3% (inactive) | 113 | -21% (inactive) | 115 | -0.275 (inactive) | -4.3e-05 (inactive) | 0.00562 (inactive) | 14.9% (inactive) | 22.7% (inactive) |
| COc1ccc(CN2CCN(C(=O)Cc3ccccc3)CC2)c(OC)c1 | 402 | 2.1% (inactive) | 8% (inactive) | 94 | -13.2% (inactive) | 114 | -0.6 (inactive) | 1.9e-05 (inactive) | 0.00526 (inactive) | 15.3% (inactive) | 25.6% (inactive) |
| CCCCn1c(O)c(C=NC2CCCCC2N)c(=O)[nH]c1=O (stereo not given) | 747 | -6% (inactive) | 4.3% (inactive) | 113 | -67.3% (inactive) | 119 | -0.61 (inactive) | -4e-05 (inactive) | 0.00682 (inactive) | 8.89% (inactive) | 26.1% (inactive) |
| O=C(c1cccs1)C1CN2CCC1CC2 (stereo not given) | 582 | -15.9% (inactive) | 1.5% (inactive) | 75.5 | 7.9% (inactive) | 110 | -0.485 (inactive) | 3e-05 (inactive) | 0.00316 (inactive) | -7.76% (inactive) | 20.7% (inactive) |
| CP(C)(=O)CCC(=O)O | 347 | -7.5% (inactive) | -5.3% (inactive) | 99.6 | -100% (inactive) | 118 | -0.434 (inactive) | -0.000166 (inactive) | 0.00678 (inactive) | 2.85% (inactive) | 10.1% (inactive) |
| O=C(c1ccc2nc(-c3ccco3)c(-c3ccco3)nc2c1)N1CCC2(CC1)OCCO2 | 597 | -12.6% (inactive) | -4.6% (inactive) | 93.5 | 9% (inactive) | 105 | -0.104 (inactive) | -5.1e-06 (inactive) | 0.00382 (inactive) | -1.04% (inactive) | -7.99% (inactive) |
| COC(=O)c1cncn1C(C)c1ccccc1 (stereo not given) | 671 | -3.4% (inactive) | -10.9% (inactive) | 97.9 | -88.8% (inactive) | 110 | -0.488 (inactive) | -2.9e-05 (inactive) | 0.0055 (inactive) | -53.9% (inactive) | 13.1% (inactive) |
| Cc1ccc(Cn2c(C)c3cnn(CC(=O)N4CCC5(CC4)OCCO5)c(=O)c3c2C)cc1 | 471 | -6.5% (inactive) | -6.5% (inactive) | 110 | -135% (inactive) | 110 | -0.332 (inactive) | -6.2e-05 (inactive) | 0.0048 (inactive) | 9.46% (inactive) | -2.44% (inactive) |
| CN(C)CCc1nc2ccccc2c(=O)n1-c1ccccc1 | 241 | -2.3% (inactive) | 16.8% (inactive) | 96.8 | -21% (inactive) | 124 | -0.495 (inactive) | -5e-05 (inactive) | 0.00675 (inactive) | -20.1% (inactive) | -35% (inactive) |
| O=C(NC1(C(F)(F)F)Oc2ccc(Cl)cc2O1)N1CCC2(CC1)OCCO2 (stereo not given) | 676 | -22.3% (inactive) | -18.5% (inactive) | 114 | -97.5% (inactive) | 108 | -0.513 (inactive) | -9.9e-05 (inactive) | 0.00493 (inactive) | 8.96% (inactive) | 38.5% (inactive) |
